The source of these data is the supplement of paper PMC11383364.

Several values for one entry are separate records, joined by “and”; a condition that tells them apart may be missing. Equal entries are not always repeated. ± gives the standard deviation of the averaged measurements.

In the assay the test system is SUM149. The assay can be described thus: percent difference in area under dose-response curve of relative cell number, RPMI vs HPLM; higher = drug relatively more effective in HPLM than RPMI (negative = less effective in HPLM). To be noted: treatment time: 72 h; dose range: 10-point, 1 nM to 20 µM; media compared: RPMI vs HPLM.
Turning to `Cc1nc(=O)c2cc(CN(C)c3ccc(C(=O)N[C@@H](CCC(=O)O)C(=O)O)s3)ccc2[nH]1` [Raltitrexed], the “percent difference in area under dose-response curve” value (“percent difference in area” for short) turned out to be 0.127 ± 13%.
For `CC/C(=C(\c1ccccc1)c1ccc(OCCN(C)C)cc1)c1ccccc1` [Tamoxifen_Citrate], the “percent difference in area” value is -4.18%.
In the case of `COc1c(C)c2c(c(O)c1C/C=C(\C)CCC(=O)OCCN1CCOCC1)C(=O)OC2` [Mycophenolate_mofetil], the “percent difference in area” value was -4.5%.
As to `CC(C)(C)c1ccc(S(=O)(=O)NCc2ccc(C(=O)Nc3cccnc3)cc2)cc1`, the “percent difference in area” value is -12.4%.
For the compound `Nc1ccccc1NC(=O)c1ccc(CNc2nccc(-c3cccnc3)n2)cc1` [Mocetinostat], the “percent difference in area” value is 0.546%.
With `Cc1ccc(Nc2nccc(N(C)c3ccc4c(C)n(C)nc4c3)n2)cc1S(N)(=O)=O` [Pazopanib], the “percent difference in area” value is 5.29%.
Turning to `CN1CCCN(C(=O)c2cccc(-c3ccc(/C=C4/C(=O)Nc5ccc(Cl)cc54)o3)c2)CC1`, the “percent difference in area” value was -26.8%.
In the case of `Nc1nc(=S)c2[nH]cnc2[nH]1` [6_Thioguanine], the “percent difference in area” value was -37.9%.
For `CCc1nc(N)nc(N)c1-c1ccc(Cl)cc1` [Pyrimethamine], the “percent difference in area” value worked out at 33.6%.
As to `Cc1c(NC(=O)OC[C@@H]2COCCN2)cn2ncnc(Nc3ccc4c(cnn4Cc4cccc(F)c4)c3)c12`, the “percent difference in area” value was 3.34%.
On to `Nc1nc2c(c(=O)[nH]1)C[C@@H](CCc1ccc(C(=O)N[C@@H](CCC(=O)O)C(=O)O)cc1)CN2` [Lometrexol], for which the “percent difference in area” value was -68%.
Turning to `CC(C)=CCC1=C(O)C(=O)c2ccccc2C1=O` [Lapachol], the “percent difference in area” value was found to be 10.9%.
Regarding `CN1CCN(c2ccc(OC(F)(F)F)c(Nc3ncc4c(n3)-c3c(c(C(N)=O)nn3CCO)CC4)c2)CC1`, the “percent difference in area” value was -12.8%.
On to `CCOC(=O)c1[nH]c2cc(Cl)ccc2c1C(C(=O)NC(C)(C)C)N(C=O)Cc1ccc(Cl)cc1` (centres undefined), for which the “percent difference in area” value is 0.502%.
As for `Nc1ncn([C@H]2C[C@H](O)[C@@H](CO)O2)c(=O)n1` [Decitabine], the “percent difference in area” value is -25.4%.
The figure for `C#CC[C@H](c1nc2cc(Cl)ccc2c(=O)n1Nc1ccccc1)N(CCCN)C(=O)c1cccc(Cl)c1F` is -7.78%; for `CC1(C)CCC(c2ccc(Cl)cc2)=C(CN2CCN(c3ccc(C(=O)NS(=O)(=O)c4ccc(N[C@H](CCN5CCOCC5)CSc5ccccc5)c(S(=O)(=O)C(F)(F)F)c4)cc3)CC2)C1` it is -1.13% and -0.0577%; for `CC[C@@]1(O)C(=O)OCc2c1cc1n(c2=O)Cc2cc3c(CN(C)C)c(O)ccc3nc2-1` [Topotecan_HCl] it is -48.7%.
Consider `O=C1[C@H](CC[C@H](O)c2ccc(F)cc2)[C@@H](c2ccc(O)cc2)N1c1ccc(F)cc1` [Ezetimibe], for which the “percent difference in area” value is -5.77%.
As to `CNC(=O)c1cc(Oc2ccc(NC(=O)Nc3cc(C(C)(C)C)nn3-c3ccc4ncccc4c3)c(F)c2)ccn1`, the “percent difference in area” value was -8.43%.
For `CCN(CCCOc1ccc2c(Nc3cc(CC(=O)Nc4cccc(F)c4)[nH]n3)ncnc2c1)CCOP(=O)(O)O` [Barasertib], the “percent difference in area” value is -20.6%.
Consider `Cc1cn(-c2cc(NC(=O)c3ccc(C)c(Nc4nccc(-c5cccnc5)n4)c3)cc(C(F)(F)F)c2)cn1` [Nilotinib], for which the “percent difference in area” value is -3.16%.
Turning to `CCC[C@H](Nc1nc(-c2ccc(NC(=O)NCC)c(OC)c2)ncc1C)c1cccnc1`, the “percent difference in area” value was -15.1%.
As for `COC(=O)Nc1nc2cc(C(=O)c3cccs3)ccc2[nH]1` [Nocodazole], the “percent difference in area” value is -17.2%.
As to `COc1cc(F)c(F)c(Nc2ccc(I)cc2F)c1NS(=O)(=O)C1(C[C@H](O)CO)CC1` [Refametinib], the “percent difference in area” value is -9.94%.
For the compound `COc1cc2nccc(Oc3ccc(NC(=O)Nc4cc(C)on4)c(Cl)c3)c2cc1OC` [Tivozanib], the “percent difference in area” value was 7.69%.
The figure for `CN[C@H]1CN(c2ccc3c(=O)c(C(=O)O)cn(-c4nccs4)c3n2)C[C@@H]1OC` [Voreloxin] is -18%; for `O=C(/C=C/c1ccc2ccccc2n1)c1ccncc1` it is 7.96%; for `Nc1nc(Cl)nc2c1ncn2[C@H]1C[C@H](O)[C@@H](CO)O1` [Cladribine] it is -12.6 ± 2.1%.
Under `COc1cc(Nc2c(C#N)cnc3cc(OCCCN4CCN(C)CC4)c(OC)cc23)c(Cl)cc1Cl` [Bosutinib] stands 7.19%.
Take `Cn1cc(C2=C(c3ccc(Cl)cc3Cl)C(=O)NC2=O)c2ccccc21`: the “percent difference in area” value is -0.391%.
On to `COc1cc2nccc(Oc3ccc(NC(=O)C4(C(=O)Nc5ccc(F)cc5)CC4)cc3)c2cc1OC` [Cabozantinib_malate], for which the “percent difference in area” value was determined as 13.2%.
Regarding `CC(C)(C)C(=O)Nc1ccc2c(c1)C(=O)C(=O)c1ccccc1-2`, the “percent difference in area” value came to 2.11%.
The figure for `Nc1ccc(C(=O)Nc2cccc(-c3nc(N4CCOCC4)c4oc5ncccc5c4n3)c2)cn1` is 7.67%.
